Only some compounds are listed: those with a hit (about 18% of all), similar ones and a draw of the others.
Six1-Eya2 blk = Six1/Eya2 interaction inhibition; AID 651725; Q15475+O00167; actives 0.56% (n = 360,000); activity change, % (test concentration not listed); AlphaScreen GST-Six1/His-Eya2 binding, biochemical; hits give low values; in the data active = activity change below about -65%; inconclusive = mostly about -30% to -63%
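Homogeneous AlphaScreen proximity assay pairing GST-Six1 with His-tagged Eya2 (added as 5X mix: 250 nM and 500 nM) in 50 mM Tris pH 8.0, 300 mM NaCl, 1 mM TCEP. Glutathione donor and nickel acceptor beads; 1 h, 37 °C, dark.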
CtBP-E1A blk = inhibitors of CtBP/E1A interaction; AlphaScreen GST-E1A/His-CtBP binding, 1536-well; hits give low values; activity change, % (test concentration not listed); actives 0.49% (n = 340,000); in the data active = activity change below about -65%; inconclusive = mostly about -30% to -63%
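Protein mix (5X: 125 nM each GST-E1A, His-CtBP) was incubated with pinned compound 2 h at 37 deg C in dark, in 50 mM Tris pH 8.0 buffer with 300 mM NaCl. Glutathione donor and nickel acceptor beads followed; AlphaScreen signal read after 1 h.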
IL-1B inflam inh = blocks inflammasome-driven IL-1 beta release | THP-1 LPS/ATP IL-1B secretion, AlphaLISA, 16 h; hits give low values | activity change, % at 57.5 µM | actives 4.7% (n = 360,000) | AID 743279; in the data active = activity change below about -50%; inconclusive = mostly about -30% to -49%
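THP-1 cells pretreated 1 hr with compounds (up to 57.5 uM final), then stimulated with LPS (250 ng/mL final) plus ATP (1.25 mM final); secreted IL-1B measured by AlphaLISA after 16 hr, decreased signal indicating inhibition.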
TDP1 cell noCPT = qHTS for Inhibitors of human tyrosyl-DNA phosphodiesterase 1 (TDP1): qHTS in cells in absence of CPT; actives 15% (n = 420,000); Potency, µM (titrated, usually from 46.2 µM), for the others: top-dose activity change, negative = growth inhibition, hits mostly inhibitors; DT40 Tdp1-/- hTDP1 cells, no CPT, ATP luminescence, 48 h; note: potency is the fitted concentration of half-maximal effect; nearly all actives have a fitted effect of over 55% in size
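Stably hTDP1-transfected Tdp1-null chicken DT40 cells were treated with library compounds minus camptothecin and grown for at least 48 hr at 37 °C, after which cellular ATP was quantified by luminescence.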
DT40 TDP1 CPT = growth inhibition of DT40 Tdp1-/-;hTDP1 cells with camptothecin (screen for TDP1 inhibitors); chicken DT40 Tdp1-/-;hTDP1 cells + 20 nM CPT, ATP luminescence, 48 h; Potency, µM (doses to about 46.2 µM), for inactives: at the top dose activity change, negative = growth inhibition, most hits filed as inhibitors; actives 12% (n = 420,000); note: potency is the fitted concentration of half-maximal effect; nearly all actives have a fitted effect of over 55% in size
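Chicken DT40 Tdp1-/- cells stably complemented with human TDP1 were seeded at 400 cells/well in medium containing 20 nM camptothecin, exposed to pin-transferred compounds, and grown at 37 °C for at least 48 hr. Viability was read as ATP luminescence.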
TDP1 inh = inhibitors of human tyrosyl-DNA phosphodiesterase TDP1 | Q9NUW8 | recombinant TDP1, AlphaScreen DNA substrate cleavage | Potency, µM (top dose mostly 130 µM), for inactives: at the highest dose activity change, negative = inhibition, actives largely listed as inhibitors | actives 0.28% (n = 350,000) | AID 485290; note: potency is the fitted concentration of half-maximal effect; nearly all actives have a fitted effect of over 40% in size
Target sequence (Q9NUW8 whole entry, looked up): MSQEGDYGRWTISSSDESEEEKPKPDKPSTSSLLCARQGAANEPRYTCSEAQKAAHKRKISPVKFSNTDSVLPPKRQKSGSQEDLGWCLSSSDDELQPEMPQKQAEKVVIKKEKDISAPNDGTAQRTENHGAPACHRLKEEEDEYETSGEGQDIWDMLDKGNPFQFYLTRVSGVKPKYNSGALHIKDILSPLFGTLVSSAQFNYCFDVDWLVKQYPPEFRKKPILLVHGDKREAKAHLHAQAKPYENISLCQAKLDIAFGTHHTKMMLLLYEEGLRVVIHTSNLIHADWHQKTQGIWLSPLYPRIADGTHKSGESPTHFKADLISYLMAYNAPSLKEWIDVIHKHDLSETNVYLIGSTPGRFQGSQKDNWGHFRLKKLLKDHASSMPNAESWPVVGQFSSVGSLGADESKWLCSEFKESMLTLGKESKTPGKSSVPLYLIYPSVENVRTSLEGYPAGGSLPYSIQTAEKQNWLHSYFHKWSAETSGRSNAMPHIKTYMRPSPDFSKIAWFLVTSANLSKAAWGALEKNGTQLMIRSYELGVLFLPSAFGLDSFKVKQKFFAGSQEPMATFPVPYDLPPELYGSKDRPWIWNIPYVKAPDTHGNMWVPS
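Steps: enzyme plus compound, 15 min RT; add biotin/phosphotyrosine-FITC oligonucleotide (15 nM final), react 5 min; add donor/acceptor beads (10 ug/ml final), 10 min; read AlphaScreen. Tdp1 at 1 nM final.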
Numbers without * were called inactive; i = inactive; ? = inconclusive; / = no result shown; [ ] = remark or other dose. Unless noted, calls come from the whole dose curve; as a rule, active = well fitted curve in the direction sought with a large enough effect; inconclusive = small, poorly fitted or top-dose-only effect, or another doubt; inactive = no such curve, though single readings can be large; an effect the other way counts as inactive or inconclusive. % is set by controls: 0 for no effect and ±100 for the full control effect.

SMILES | Six1-Eya2 blk | CtBP-E1A blk | IL-1B inflam inh | TDP1 cell noCPT | DT40 TDP1 CPT | TDP1 inh
Cc1c(N2C(=O)SC(CC(=O)O)C2=O)c(=O)n(-c2ccccc2)n1C (stereo not drawn) | 5.0 | -1.1 | 12.1 | -3.1% | -2.0% | -12.0%
Cc1oc(C)c2c(=O)cc(-c3ccc4c(c3)OCO4)cc(OC(=O)c3cccc(Cl)c3)c12 | / | / | / | ? | ? | 3.7%
COc1cccc(C2/C(=C(/O)c3ccc4c(c3)OCO4)C(=O)C(=O)N2CCN2CCOCC2)c1 (stereo not drawn) | 1.1 | -2.0 | 8.2 | 16.9% | 27.1% | 0.8%
CCCCCCn1c(=O)n2n(c1=O)[C@@H]1CN(S(=O)(=O)c3ccc(C)cc3)C[C@]1(O)[C@@H](OC(=O)NCc1ccco1)C2 | -7.9 | 1.0 | ? | 23.1µM* | ? | /
O=C(OCCN1CCOCC1)c1ccccc1 | 1.2 | 4.3 | 8.6 | ? | -28.0% | 6.4%
Nc1ccccc1O | 8.0 | ? | -3.4 | 16.4µM* | ? | 0.1%
OC(C#CCN1CCCCC1)c1ccccc1 (stereo not drawn) | -1.4 | 2.3 | 3.6 | -11.3% | -9.5% | 10.4%
S=C(NCc1ccc2c(c1)OCO2)NC1CCN(Cc2ccccc2)CC1 | -18.5 | -12.2 | ? | ? | ? | -5.8%
CCN(CC(=O)NCc1cccs1)C(=O)/C=C/c1ccc(Cl)c(Cl)c1 | -6.9 | -0.3 | -12.4 | ? | -13.3% | /
O=C(CCN1CCCCC1)NCNC(=O)CCN1CCCCC1 | 1.9 | -1.3 | -14.2 | -5.6% | -2.9% | -1.0%
Cc1ccc(-n2c(SCC(=O)N3CCCCC3)nc(O)c(Cc3ccccc3)c2=O)cc1 | 1.0 | / | 12.0 | 11.6µM* | ? | 5.9%
Cc1c(CCC(=O)O)c(=O)oc2c(C)c3occ(-c4ccc(Cl)cc4)c3cc12 | -86.3* | -80.6* | 8.5 | ? | ? | /
Cc1cccc(CSc2ncnc3ccccc23)c1 | 35.9 | 30.1 | 1.0 | ? | -24.6% | -2.4%
Cn1c(CSCc2ccc(Cl)cc2Cl)n[nH]c1=S | 0.9 | 3.3 | 6.6 | ? | ? | 4.8%
Cc1ccc(CNc2ccc(-c3nc(-c4cccnc4)no3)cc2[N+](=O)[O-])cc1 | / | / | / | -15.4% | -20.4% | 8.6%
Cc1ccc(C)c(NC(=O)C(c2ccccc2)N2Cc3ccccc3C2=O)c1 (stereo not drawn) | / | / | / | -25.8% | ? | 3.7%
CN1CCN(C2(CNC(=O)c3ccc(C(C)(C)C)cc3)CCCCC2)CC1 | / | / | / | 16.4µM* | ? | -0.5%
O=C(NCC(c1cccnc1)N1CCN(c2ccccc2F)CC1)OCc1ccccc1 (stereo not drawn) | -8.4 | 4.6 | -18.1 | 18.4µM* | ? | 2.3%
COc1ccc(-c2cc(-c3ccccc3)c(C#N)c(S(C)(=O)=O)n2)cc1 | 5.1 | 1.1 | -96.1* | ? | ? | -1.5%
CCN1CCN(c2c(S(=O)(=O)c3ccc(Cl)cc3)cnc3ccccc23)CC1 | / | / | / | ? | 13µM* | 1.0%
CNC(=O)c1ccc(Nc2nnc(-c3ccc(C)c(S(=O)(=O)N4CCOCC4)c3)c3ccccc23)cc1 | / | / | / | 7.31µM* | 20.6µM* | 5.7%[2.28 µM]
Cc1cc(Br)ccc1OCCCCN1CCCCC1 | -5.7 | 0.8 | -57.8* | ? | ? | -7.2%
O=C(NC1CCN(Cc2ccccc2)CC1)C1CCN(S(=O)(=O)c2cccc3cccnc23)CC1 | 6.1 | -22.1 | 30.2 | 14.6µM* | 18.4µM* | 5.2%
Cc1nn2c(NCCCN(C)C)c3c(nc2c1-c1ccccc1)CCC3 | -7.1 | -3.6 | -11.0 | 29.1µM* | ? | 6.0%
CC(Oc1cccc(Br)c1)C(=O)NNC(=O)c1ccccn1 (stereo not drawn) | ? | ? | 92.8 | 2.31µM* | 2.91µM* | 1.4%
SMILES | Six1-Eya2 blk | CtBP-E1A blk | IL-1B inflam inh | TDP1 cell noCPT | DT40 TDP1 CPT | TDP1 inh
CCN(CC(=O)Nc1ccc(Br)c(C)c1)CC(=O)NC(C)C | -5.0 | -1.3 | -2.5 | 14.6µM* | ? | 5.8%
C#CCSc1nc(Cc2ccc(Cl)cc2)nc2ccccc12 | 13.0 | 4.5 | 0.4 | ? | -7.8% | -5.4%
O/C=c1\ccc2cccc3nc(C(F)(F)F)nc1c23 | -20.6 | ? | -1.5 | 20.6µM* | 10.3µM* | /
COc1cc(Nc2nc3c(S(=O)(=O)c4ccc(C)c(C)c4)nnn3c3ccsc23)cc(OC)c1 | / | / | / | 13µM* | 9.2µM* | 0.0%
CCOC(=O)c1ccccc1NC(=O)CSc1nncn1C | 2.6 | -1.6 | 5.5 | 11.6% | 26.4% | 5.9%
COCCNC(=O)C1CCCN(C(=O)Cc2cccc3ccccc23)CC1 (stereo not drawn) | -1.8 | 3.8 | 12.6 | -27.2% | 2.4% | /
O=c1[nH]c2ccc(S(=O)(=O)N3CCN(C4CCCCC4)CC3)cc2[nH]c1=O | -1.1 | -6.5 | -2.3 | 0.7% | 1.3% | -1.1%
CCOC(=O)[C@H]1[C@H]2COc3ccc(Cl)cc3[C@@H]2N2C(=O)CN(Cc3ccc(OC)cc3)C(=O)[C@@]12C | -10.4 | -4.7 | -11.4 | 18.4µM* | ? | 2.3%
CC[n+]1ccc(C)c2cc(SC(F)(F)F)ccc21 | 9.6 | 0.0 | 21.5 | ? | ? | 4.9%
O=C(COC(=O)c1cccnc1Cl)Nc1cccc(S(=O)(=O)N2CCCCC2)c1 | -7.7 | -2.5 | -14.0 | -15.9% | 9.0% | 0.0%
CCCc1cnc(Nc2nc(C(N)Cc3ccc(C(F)(F)F)cc3)cs2)nc1 (stereo not drawn) | 1.4 | -1.5 | ? | 20.6µM* | ? | /
Cc1ccc(-c2csc(Nc3ccccn3)n2)cc1 | -10.9 | -4.6 | -77.4* | ? | ? | /
Cc1ccc(N2CCN(C(=O)c3c4c(nc5ccccc35)C(=O)N(C3CCCCC3)C4)CC2)c(C)c1 | / | / | / | 10.3µM* | 9.2µM* | 5.8%
CCCC(=O)Nc1ccc(C(=O)COC(=O)C2CC2)cc1 | 5.0 | / | -9.1 | -18.7% | 0.0% | -1.1%
CCOc1ccc(S(=O)(=O)/N=C(/Nc2ccc(OC)cc2)c2ccccc2)cc1 | -17.5 | -6.2 | i | -28.8% | -1.4% | 2.3%
COc1ccc(S(=O)(=O)N2CCOCC2)cc1Br | 2.2 | 2.1 | 7.3 | -8.0% | 13.3% | -4.8%
O=S1(=O)CCOC[C@H](Cc2ccccc2)N1Cc1cccc(C(F)(F)F)c1 | 15.2 | -24.3 | -15.1 | ? | 18.4µM* | /
O=C(O)C1CCCCC1C(=O)Nc1cccc2ccccc12 (stereo not drawn) | 0.1 | 0.6 | 33.9 | 8.2µM* | 16.4µM* | 0.0%
O=C(Nc1nccs1)c1nc[nH]c1C(=O)N1CCN(c2ccccc2)CC1 | -77.7* | -71.0* | -27.1 | -15.3% | -3.0% | -7.0%
